Source: PubChem BioAssay (EPA / NIEHS)
Inconclusive results are not listed. The source made the active and inactive calls. Rule for the calls, unless noted: active = hit-call score of the fitted dose curve at least 0.9, where 1 is the maximum; inconclusive = response in the unintended direction; inactive = score below 0.9.

Columns and labels:
[1] = target: Bile acid receptor (Homo sapiens) (UniProt Q96RI1); assay: OT_FXR_FXRSRC1_0480: Odyssey Thera (OT) 8-hour HEK293T Protein-Complementation Assay for Farnesoid X receptor/SRC-1 Co-activator (AID 2283383)
Summary of the method: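 Human kidney HEK293T cells carried FXR/SRC-1 fragment-complementation constructs. Compounds were added and incubated 8 h. Reporter reassembly upon receptor–co-activator interaction was then quantified by fluorescence, with curves fitted in the positive direction relative to DMSO.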

[2] = target: Retinoic acid receptor RXR-alpha (Homo sapiens) (UniProt P19793); assay: OT_NURR1_NURR1RXRa_0480: Odyssey Thera (OT) 8-hour HEK293T Protein Complementation Assay for Nurr1/retinoid X receptor (RXR) (AID 2283385)
Summary of the method: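 8 h compound exposure, HEK293T; Nurr1/RXRα fragment complementation; fluorescence intensity; positive fitting direction vs DMSO baseline.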

[3] = target: Peroxisome proliferator-activated receptor gamma (Homo sapiens) (UniProt P37231); assay: OT_PPARg_PPARgSRC1_0480: Odyssey Thera (OT) 8-hour Protein-Complementation Assay for Peroxisome Proliferator-activated Receptor Gamma / SRC-1 Co-activator (AID 2283387)
Summary of the method: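 Protein-fragment complementation of split Venus YFP reports PPARg/SRC-1 interaction in HEK293T (transfected 48 h before treatment), exposed 8 h. Readout: N/C fluorescence ratio at 488 nm from imaging, Draq5 for segmentation, positive fit relative to DMSO.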

[4] = target: Bile acid receptor (Homo sapiens) (UniProt Q96RI1); assay: OT_FXR_FXRSRC1_1440: Odyssey Thera (OT) 24-hour HEK293T Protein-Complementation Assay for Farnesoid X receptor/SRC-1 Co-activator (AID 2283384)
Summary of the method: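 Compounds are applied to human kidney HEK293T cells expressing bait and prey fused to reporter protein fragments; after 24 h, reconstituted reporter fluorescence is measured. Activity is fitted as signal gain over DMSO.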

[5] = target: Peroxisome proliferator-activated receptor gamma (Homo sapiens) (UniProt P37231); assay: OT_PPARg_PPARgSRC1_1440: Odyssey Thera (OT) 24-hour Protein-Complementation Assay for Peroxisome Proliferator-activated Receptor Gamma/ SRC-1 Co-activator (AID 2283388)
Summary of the method: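 HEK293T cells transiently transfected with PPARg and SRC-1 fused via (Gly4Ser)2 linker to split Venus YFP fragments (IFP1/IFP2) were dosed 24 h; fixed, Draq5-stained, imaged at 488/635 nm; nuclear/cytoplasmic fluorescence ratio scored versus DMSO baseline, gain-of-signal.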

[6] = target: Retinoic acid receptor RXR-alpha (Homo sapiens) (UniProt P19793); assay: OT_NURR1_NURR1RXRa_1440: Odyssey Thera (OT) 24-hour HEK293T Protein Complementation Assay for Nurr1/retinoid X receptor (RXR) (AID 2283386)
Summary of the method: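 Interaction of Nurr1 with RXRα brings fused reporter fragments together in human HEK293T cells, restoring a functional reporter. Fluorescence intensity is measured 24 h after chemical treatment, and values are analysed in the positive direction against DMSO.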

[7] = CEETOX_H295R_11DCORT: CeeTox H295R High-throughput Steroidogenesis Assay for 11-Deoxycortisol (11DCORT) (AID 2283432; active = hit-call score of the fitted dose curve at least 0.9, where 1 is the maximum; inactive = score below 0.9;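 for AC50: 11-deoxycortisol secreted into the medium measured by LC-MS/MS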); conditions: actives raise or lower the signal
Summary of the method: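 Human adrenal H295R cells were prestimulated with 10 uM forskolin for 48 h, then exposed to test chemical (0.1% DMSO final) for 48 h. Medium 11-deoxycortisol was quantified by MTBE extraction and HPLC-MS/MS; bidirectional fitting relative to DMSO.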

[8] = CEETOX_H295R_OHPREG: CeeTox H295R High-throughput Steroidogenesis Assay for OH-Pregnenolone (OHPREG) (AID 2283434; active = hit-call score of the fitted dose curve at least 0.9, where 1 is the maximum; inactive = score below 0.9); conditions: actives raise or lower the signal
Summary of the method: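 Hormone levels in spent medium were measured by tandem mass spectrometry following liquid-liquid extraction. Cells (H295R) had been forskolin-stimulated (10 uM, 48 h) before a 48 h chemical exposure at 0.1% DMSO, with activity fitted in both directions against DMSO.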

[9] = CEETOX_H295R_OHPROG: CeeTox H295R High-throughput Steroidogenesis Assay for OH-Progesterone (OHPROG) (AID 2283435; active = hit-call score of the fitted dose curve at least 0.9, where 1 is the maximum; inactive = score below 0.9;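 for AC50: 17alpha-hydroxyprogesterone secreted into medium measured by HPLC-MS/MS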); conditions: actives raise or lower the signal
Summary of the method: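 H295R, 10 uM forskolin prestim 48 h; cmpd in 0.1% DMSO 48 h; medium MTBE-extracted, HPLC-MS/MS for OH-progesterone; 7-pt std curve; bidirectional fit vs DMSO; MTT viability, chemicals diluted until viability >/=70%.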

[10] = CEETOX_H295R_CORTISOL: CeeTox H295R High-throughput Steroidogenesis Assay for Cortisol (AID 2283438; active = hit-call score of the fitted dose curve at least 0.9, where 1 is the maximum; inactive = score below 0.9;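 note: cortisol secreted into medium quantified by LC-MS/MS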); conditions: actives raise or lower the signal
Summary of the method: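 Forskolin 10 uM 48 h prestim → test cmpd in DMSO (0.1% final) 48 h → medium MTBE-extracted → LC-MS/MS cortisol vs 7-pt std curve. Gain/loss of signal fitted vs DMSO. MTT viability in same wells.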

[11] = CEETOX_H295R_DOC: CeeTox H295R High-throughput Steroidogenesis Assay for DOC (AID 2283439; active = hit-call score of the fitted dose curve at least 0.9, where 1 is the maximum; inactive = score below 0.9); conditions: actives raise or lower the signal
Summary of the method: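 Readout: 11-deoxycorticosterone in culture medium by reverse-phase C18 HPLC with ESI+ tandem MS after MTBE extraction. Cells: H295R, forskolin-primed (10 uM, 48 h), chemical-treated 48 h; DMSO 0.1% final. Activity fitted bidirectionally versus DMSO.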

[12] = CEETOX_H295R_PROG: CeeTox H295R High-throughput Steroidogenesis Assay for Progesterone (PROG) (AID 2283442; active = hit-call score of the fitted dose curve at least 0.9, where 1 is the maximum; inactive = score below 0.9;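 for AC50: human H295R adrenal cells primed with 10 µM forskolin before dosing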); conditions: actives raise or lower the signal
Summary of the method: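 H295R human adrenal cells were prestimulated with 10 uM forskolin for 48 h, then exposed to test chemical (0.1% DMSO final) for 48 h. Medium progesterone was MTBE-extracted and quantified by HPLC-MS/MS, with bidirectional fitting against DMSO.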

[13] = read-out: Tumor necrosis factor receptor superfamily member 6 (Homo sapiens) (UniProt P25445); assay: LTEA_HepaRG_FAS: Life Technologies and Expression Analysis (LTEA) Assay for Fas cell surface death receptor (FAS) using HepaRG (AID 2283447; active = hit-call score of the fitted dose curve at least 0.9, where 1 is the maximum; inactive = score below 0.9); conditions: mRNA level, 48 h; actives raise or lower the signal
Summary of the method: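 FAS transcript level was measured by TaqMan qRT-PCR against three housekeeping genes after 48 h chemical exposure. Cells were HepaRG, 0.5% DMSO vehicle, with a top concentration of 100 uM and half-log dilutions over eight points, in duplicate.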

[14] = read-out: Fatty acid synthase (Homo sapiens) (UniProt P49327); assay: LTEA_HepaRG_FASN: Life Technologies and Expression Analysis (LTEA) Assay for Fatty Acid Synthase (FASN) using HepaRG (AID 2283448; active = hit-call score of the fitted dose curve at least 0.9, where 1 is the maximum; inactive = score below 0.9); conditions: mRNA level, 48 h; actives raise or lower the signal
Summary of the method: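 FASN expression changes, up or down relative to 0.5% DMSO, were measured by qRT-PCR in human HepaRG cells after 48 h treatment with chemicals at eight concentrations (half-log steps from 100 uM).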

[15] = read-out: Cyclin D2 (CCND2), CCND2 (gene 894); assay: LTEA_HepaRG_CCND2: Life Technologies and Expression Analysis (LTEA) Assay for Cyclin D2 (CCND2) using HepaRG (AID 2283449; active = hit-call score of the fitted dose curve at least 0.9, where 1 is the maximum; inactive = score below 0.9); conditions: mRNA level, 48 h; actives raise or lower the signal
Summary of the method: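 Read-out is CCND2 mRNA level measured by qRT-PCR in human HepaRG liver cells and normalised to three housekeeping genes. Chemicals were applied for 48 h at up to 100 uM, with gain or loss fitted relative to 0.5% DMSO.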

[16] = CEETOX_H295R_ANDR: CeeTox H295R High-throughput Steroidogenesis Assay for Androstenedione (ANDR) (AID 2283436; active = hit-call score of the fitted dose curve at least 0.9, where 1 is the maximum; inactive = score below 0.9); conditions: actives raise or lower the signal
Summary of the method: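 Read-out is androstenedione secreted into medium, measured by tandem mass spectrometry after liquid-liquid extraction. Cells were H295R, dosed for 48 h per modified OECD 456; activity fitted in both directions relative to DMSO.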

Measured: AC50

Sequence of Retinoic acid receptor RXR-alpha (Homo sapiens) (P19793 whole entry, looked up, the tested form may be a part): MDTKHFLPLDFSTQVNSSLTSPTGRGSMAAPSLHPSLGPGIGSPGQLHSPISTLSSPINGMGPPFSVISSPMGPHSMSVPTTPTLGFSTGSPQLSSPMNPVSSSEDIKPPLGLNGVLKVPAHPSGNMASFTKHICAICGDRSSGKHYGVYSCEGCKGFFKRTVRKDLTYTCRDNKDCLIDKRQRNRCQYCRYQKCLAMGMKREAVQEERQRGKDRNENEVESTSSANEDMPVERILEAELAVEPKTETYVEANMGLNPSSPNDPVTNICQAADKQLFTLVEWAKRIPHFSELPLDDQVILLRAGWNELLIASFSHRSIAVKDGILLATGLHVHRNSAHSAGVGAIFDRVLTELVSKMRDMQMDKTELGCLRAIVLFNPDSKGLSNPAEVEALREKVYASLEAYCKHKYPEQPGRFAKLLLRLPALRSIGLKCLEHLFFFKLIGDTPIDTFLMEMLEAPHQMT
Sequence of Bile acid receptor (Homo sapiens) (Q96RI1 whole entry, looked up, the tested form may be a part): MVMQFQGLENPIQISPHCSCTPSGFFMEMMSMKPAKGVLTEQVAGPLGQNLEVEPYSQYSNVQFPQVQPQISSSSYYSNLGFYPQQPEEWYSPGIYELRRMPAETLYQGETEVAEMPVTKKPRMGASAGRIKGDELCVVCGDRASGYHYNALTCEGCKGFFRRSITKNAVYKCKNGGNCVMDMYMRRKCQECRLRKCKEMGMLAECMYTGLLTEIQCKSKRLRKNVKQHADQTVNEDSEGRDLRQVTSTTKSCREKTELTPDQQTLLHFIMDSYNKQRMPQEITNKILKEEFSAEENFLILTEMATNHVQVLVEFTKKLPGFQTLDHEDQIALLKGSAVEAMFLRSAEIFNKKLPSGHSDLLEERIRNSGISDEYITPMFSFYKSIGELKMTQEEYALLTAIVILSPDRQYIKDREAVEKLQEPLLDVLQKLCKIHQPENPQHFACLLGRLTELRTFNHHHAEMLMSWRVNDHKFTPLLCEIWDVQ
Sequence of Peroxisome proliferator-activated receptor gamma (Homo sapiens) (P37231 whole entry, looked up, the tested form may be a part): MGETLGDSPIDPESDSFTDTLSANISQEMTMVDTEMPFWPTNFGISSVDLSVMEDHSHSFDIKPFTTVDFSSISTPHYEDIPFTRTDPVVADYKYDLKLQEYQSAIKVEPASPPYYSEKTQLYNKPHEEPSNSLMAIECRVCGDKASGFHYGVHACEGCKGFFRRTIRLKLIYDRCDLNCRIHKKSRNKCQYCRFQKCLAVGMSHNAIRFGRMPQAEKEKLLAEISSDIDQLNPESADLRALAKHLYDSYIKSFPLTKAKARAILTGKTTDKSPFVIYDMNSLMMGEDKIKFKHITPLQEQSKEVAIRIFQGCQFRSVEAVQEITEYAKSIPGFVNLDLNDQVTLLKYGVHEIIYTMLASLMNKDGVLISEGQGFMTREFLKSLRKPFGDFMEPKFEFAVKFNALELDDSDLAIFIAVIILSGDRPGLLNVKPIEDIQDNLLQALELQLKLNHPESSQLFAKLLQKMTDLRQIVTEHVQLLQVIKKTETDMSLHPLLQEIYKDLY
Sequence of Fatty acid synthase (Homo sapiens) (P49327 whole entry, looked up): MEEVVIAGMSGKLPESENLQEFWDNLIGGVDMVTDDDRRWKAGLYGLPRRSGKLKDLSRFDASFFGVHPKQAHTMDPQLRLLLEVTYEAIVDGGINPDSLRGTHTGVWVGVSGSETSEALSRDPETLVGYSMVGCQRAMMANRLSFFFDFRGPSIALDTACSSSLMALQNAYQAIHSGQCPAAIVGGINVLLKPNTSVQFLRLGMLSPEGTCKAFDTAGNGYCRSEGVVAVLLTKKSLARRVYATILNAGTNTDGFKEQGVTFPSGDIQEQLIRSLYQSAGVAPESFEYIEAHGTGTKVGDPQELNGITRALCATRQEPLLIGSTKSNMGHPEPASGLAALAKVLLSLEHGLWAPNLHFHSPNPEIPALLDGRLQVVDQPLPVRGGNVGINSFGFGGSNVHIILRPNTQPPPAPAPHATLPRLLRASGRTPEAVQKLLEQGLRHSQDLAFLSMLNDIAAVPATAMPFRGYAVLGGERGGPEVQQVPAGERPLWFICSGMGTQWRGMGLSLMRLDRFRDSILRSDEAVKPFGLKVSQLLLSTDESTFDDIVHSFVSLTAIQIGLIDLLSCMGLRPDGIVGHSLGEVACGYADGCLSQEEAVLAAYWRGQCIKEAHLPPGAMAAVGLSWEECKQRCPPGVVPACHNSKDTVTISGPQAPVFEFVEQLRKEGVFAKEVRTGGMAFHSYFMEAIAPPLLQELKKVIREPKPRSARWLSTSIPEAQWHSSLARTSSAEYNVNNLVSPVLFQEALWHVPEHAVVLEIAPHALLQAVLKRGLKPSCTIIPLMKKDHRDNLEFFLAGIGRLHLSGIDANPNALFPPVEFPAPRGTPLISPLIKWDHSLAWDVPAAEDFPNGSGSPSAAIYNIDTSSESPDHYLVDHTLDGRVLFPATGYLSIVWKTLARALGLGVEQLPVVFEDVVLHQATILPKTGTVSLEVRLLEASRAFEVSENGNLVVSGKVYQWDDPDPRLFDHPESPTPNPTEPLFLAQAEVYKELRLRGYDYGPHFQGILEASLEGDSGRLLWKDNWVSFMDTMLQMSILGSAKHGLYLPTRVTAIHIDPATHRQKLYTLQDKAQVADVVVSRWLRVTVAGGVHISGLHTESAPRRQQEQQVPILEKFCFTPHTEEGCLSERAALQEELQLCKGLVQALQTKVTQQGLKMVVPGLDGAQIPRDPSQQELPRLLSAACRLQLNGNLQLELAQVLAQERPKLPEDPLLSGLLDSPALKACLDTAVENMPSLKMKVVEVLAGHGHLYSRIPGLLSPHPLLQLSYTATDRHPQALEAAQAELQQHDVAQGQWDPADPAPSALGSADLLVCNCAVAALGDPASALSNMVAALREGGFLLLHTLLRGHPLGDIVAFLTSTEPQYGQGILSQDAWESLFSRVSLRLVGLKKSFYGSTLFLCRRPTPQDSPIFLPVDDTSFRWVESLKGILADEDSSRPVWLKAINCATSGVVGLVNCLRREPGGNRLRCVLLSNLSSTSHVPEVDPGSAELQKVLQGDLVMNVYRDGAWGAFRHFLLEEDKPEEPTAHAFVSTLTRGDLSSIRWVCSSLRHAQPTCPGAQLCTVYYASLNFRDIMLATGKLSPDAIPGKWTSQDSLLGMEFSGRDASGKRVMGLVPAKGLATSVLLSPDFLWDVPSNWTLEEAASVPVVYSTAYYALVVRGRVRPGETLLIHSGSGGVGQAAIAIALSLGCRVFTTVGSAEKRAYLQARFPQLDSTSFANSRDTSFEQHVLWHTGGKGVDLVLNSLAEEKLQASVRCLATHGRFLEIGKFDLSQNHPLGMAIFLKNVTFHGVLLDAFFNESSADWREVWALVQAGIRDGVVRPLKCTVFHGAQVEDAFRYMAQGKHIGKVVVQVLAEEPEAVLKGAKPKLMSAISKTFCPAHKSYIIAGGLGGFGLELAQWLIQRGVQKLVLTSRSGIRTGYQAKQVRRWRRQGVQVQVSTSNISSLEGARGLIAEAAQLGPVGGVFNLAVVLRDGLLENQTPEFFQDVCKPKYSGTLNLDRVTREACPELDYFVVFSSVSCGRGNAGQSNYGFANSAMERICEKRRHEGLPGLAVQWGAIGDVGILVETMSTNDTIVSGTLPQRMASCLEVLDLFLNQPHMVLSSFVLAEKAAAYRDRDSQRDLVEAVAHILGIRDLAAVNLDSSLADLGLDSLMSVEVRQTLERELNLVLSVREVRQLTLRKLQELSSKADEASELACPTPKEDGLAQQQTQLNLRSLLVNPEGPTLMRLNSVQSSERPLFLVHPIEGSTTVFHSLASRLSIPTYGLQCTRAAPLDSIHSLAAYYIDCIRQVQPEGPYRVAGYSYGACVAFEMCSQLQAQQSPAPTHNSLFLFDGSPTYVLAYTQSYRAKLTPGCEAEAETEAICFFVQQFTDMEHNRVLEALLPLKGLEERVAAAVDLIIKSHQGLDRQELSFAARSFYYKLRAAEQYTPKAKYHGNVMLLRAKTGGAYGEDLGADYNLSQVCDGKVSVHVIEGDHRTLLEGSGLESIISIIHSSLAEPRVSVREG

CCCC/C=C\CCCCCCCCCC=O
inactive: [1] | [2] | [3]

CC(C)=CCCC(C)CC=O (stereo unspecified)
inactive: [1] | [4] | [2] | [3] | [5]

OC1OC[C@@H](O)[C@H](O)[C@H]1O (stereo partly specified)
inactive: [2] | [6] | [3] | [5]

C=O
inactive: [2] | [6] | [3] | [5]

CCCCCCCCCCCCCOS(=O)(=O)O
inactive: [3]
active: [2] 78.4 µM

CC(C)=CCC[C@](C)(O)[C@@H]1CC=C(C)CC1
inactive: [2] | [6] | [3]

C[Si](O[Si](C)(C)C)O[Si](C)(C)C
inactive: [2] | [6] | [3] | [5]

CC1=CC(=O)NS(=O)(=O)O1
inactive: [2] | [6] | [3]

CCCCCCCCCCCCN
active: [2] 11 µM | [6] 10.6 µM
inactive: [3]

NC(=O)NC1NC(=O)NC1=O (stereo unspecified)
inactive: [2] | [6] | [3] | [5]

CCCCCCCCCCN
active: [2] 59.8 µM | [6] 78.2 µM

C=CC[N+](C)(C)CC=C
inactive: [2] | [6] | [3] | [5]

C=CCOc1nc(OCC=C)nc(OCC=C)n1
active: [7] 25.9 µM | [8] 38.6 µM | [10] 29.3 µM | [12] 50 µM
inactive: [2] | [6] | [3] | [5] | [9] | [11]

c1ccc2[nH]ccc2c1
inactive: [2] | [6] | [3] | [5]

CC1(C)[C@@H]2CC[C@@]1(C)[C@H](O)C2
inactive: [2] | [6]

CC(C)CCCCCCCOC(=O)c1ccc(C(=O)OCCCCCCCC(C)C)c(C(=O)OCCCCCCCC(C)C)c1
inactive: [2] | [6] | [3]

O=C(O)c1ccc([N+](=O)[O-])cc1
not listed: [1] | [3] | [5] | [6] | [16]
inactive: all other assays above

O=c1cc(-c2ccccc2)oc2cc(O)cc(O)c12
inactive: [2] | [6] | [3] | [7] | [8] | [16] | [10]
active: [9] 16.6 µM | [11] 12.2 µM | [12] 16.1 µM

COc1cc(C(C)(C)C)c(O)c(C(C)(C)C)c1
inactive: [4] | [3]
active: [1] 67 µM

Cc1ccc(O)c(C(C)(C)C)c1
active: [2] 50 µM
inactive: [6] | [3] | [5]

O=C1C(c2[nH]c3ccc(S(=O)(=O)O)cc3c2O)=Nc2ccc(S(=O)(=O)O)cc21
inactive: [2] | [6] | [3] | [5]

CCCCC(CC)COC(=O)/C=C\C(=O)OCC(CC)CCCC (stereo unspecified)
inactive: [3] | [5]
active: [2] 7.85 µM | [6] 50 µM
